In the library only some 4.8% were active in any assay of this set; here they are far more common.
S2 tox = Viability Counterscreen for Primary qHTS for Inhibitors of ATXN expression; S2 cells (HEK-293 line with an ATXN2-luciferase reporter) viability, CellTiter-Fluor protease fluorescence, 24 h; Potency, µM (highest dose often 56.7 µM), most hits filed as cytotoxic; hit rate 0.49% among 400,000; AID 651635, 2014; further: nearly all actives have a fitted effect of over 40% in size
USP1 inh = Inhibitors of USP1/UAF1: Primary Screen; recombinant USP1/UAF1, Ub-Rhodamine cleavage fluorescence; Potency, µM (titrated, usually from 57.1 µM), most hits filed as inhibitors; hit rate 0.23% among 390,000; further: nearly all actives have a fitted effect of over 60% in size
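USP1/UAF1 complex (1 nM) preincubated 15 min at room temperature with compound, then Ub-Rho substrate (150 nM final) added. Kinetic fluorescence at 480/540 nm over 6 reads at 60 s intervals; 50 mM HEPES pH 7.8, 0.5 mM EDTA, 0.1 mg/ml BSA, 1 mM TCEP, 0.01% Tween-20.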
USP2a inh = qHTS Assay for Inhibitors of Ubiquitin-specific Protease USP2a Using CHOP2 as the Reporter; Ubiquitin carboxyl-terminal hydrolase 2 (Homo sapiens), O75604; USP2 core, Ub-CHOP2 coupled fluorogenic reporter, 485/531; Potency, µM (highest dose often 38.3 µM), actives largely listed as inhibitors; hit rate 0.01% among 330,000; AID 463254, 2010
Target sequence (O75604 whole entry, looked up): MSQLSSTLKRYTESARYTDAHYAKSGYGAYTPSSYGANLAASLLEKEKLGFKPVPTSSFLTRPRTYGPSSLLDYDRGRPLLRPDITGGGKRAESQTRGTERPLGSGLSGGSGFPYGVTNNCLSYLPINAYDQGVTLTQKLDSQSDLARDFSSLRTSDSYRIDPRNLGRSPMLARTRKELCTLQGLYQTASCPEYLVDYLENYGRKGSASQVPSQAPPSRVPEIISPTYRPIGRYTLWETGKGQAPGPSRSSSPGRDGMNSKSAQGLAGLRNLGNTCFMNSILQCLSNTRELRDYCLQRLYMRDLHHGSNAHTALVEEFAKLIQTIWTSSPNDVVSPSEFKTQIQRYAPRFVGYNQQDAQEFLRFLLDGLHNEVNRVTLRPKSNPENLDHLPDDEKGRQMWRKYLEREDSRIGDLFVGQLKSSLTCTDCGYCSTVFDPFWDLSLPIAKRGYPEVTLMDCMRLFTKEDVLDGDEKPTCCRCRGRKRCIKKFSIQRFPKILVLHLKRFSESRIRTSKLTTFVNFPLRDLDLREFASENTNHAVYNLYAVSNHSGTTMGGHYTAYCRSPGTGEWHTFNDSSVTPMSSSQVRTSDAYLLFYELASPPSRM
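Deubiquitinase activity read as fluorescence (485/531 nm) after Ub-CHOP2 cleavage activates the enterokinase reporter on its substrate; USP2 core 10nM, Ub-CHOP2 and substrate 25nM each, 30min compound preincubation then 60min RT; data normalized to NEM, curves fitted.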
IL-1B inflam inh = qHTS for Inhibitors of Inflammasome Signaling: IL-1-beta AlphaLISA Primary Screen; activity change, % at 57.5 µM; hit rate 4.7% among 360,000; THP-1 LPS/ATP IL-1B secretion, AlphaLISA, 16 h; active compounds read low; in the data active means activity change below about -50%; inconclusive means mostly about -30% to -49%
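Secreted IL-1B measured by AlphaLISA bead assay after 16 h compound exposure of THP-1 cells; compounds (final up to 57.5 uM) added 1 h before LPS (250 ng/mL) and ATP (1.25 mM) stimulation; lower signal means less secretion.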
ATXN2 expr inh = Primary qHTS for Inhibitors of ATXN expression | Potency, µM (doses to about 57 µM), actives largely listed as inhibitors | hit rate 0.72% among 360,000 | HEK-293 ATXN2-luciferase reporter, luminescence, 24 h | AID 1745845, 2022; further: nearly all actives have a fitted effect of over 55% in size
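ATXN2-luciferase reporter cells (luciferase flanked by upstream and downstream ATXN2 gene portions) were treated 24 h at 37 °C with compounds at up to 57 uM. SteadyGlo luminescence gave expression; GF-AFC fluorescence gave viability.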
Numbers stand for hits; 0 = inactive; ? = inconclusive; - = not tested or not shown. Unless noted, the call rests on the fitted dose curve; in most records, active means well fitted curve in the direction sought with a large enough effect; inconclusive means small, poorly fitted or top-dose-only effect, or another doubt; inactive means no such curve, though single readings can be large; an effect the other way counts as inactive or inconclusive.

SMILES	S2 tox	USP1 inh	USP2a inh	IL-1B inflam inh	ATXN2 expr inh
C[C@@H]1CN([C@H](C)CO)C(=O)CCCn2nncc2CO[C@H]1CN(C)S(=O)(=O)c1cccc(C#N)c1	0	0	-	0	0
COc1ccc(CNC(=O)O[C@H]2CN(C(=O)OC(C)C)N(C(=O)OC(C)C)[C@@H]3CN(S(=O)(=O)c4ccc(C)cc4)C[C@]23O)cc1OC	?	0	-	0	0
C[C@@H](NC(=O)c1nc[nH]c1C(=O)NCCCCCNC(=O)OC(C)(C)C)c1ccccc1	?	0	0	0	0
CCc1ccc(C)c(OC(=O)c2cncc(Br)c2)c1	0	0	0	0	-
O=C(Nc1ccccc1)N1CCN(c2nc3ccccc3s2)CC1	0	0	0	0	0
Cc1cc(C)cc(-n2c(N)c(C(=O)Nc3c(C)n(C)n(-c4ccccc4)c3=O)c3nc4ccccc4nc32)c1	0	0	0	0	0
c1ccc(-c2ccccc2OCCCCN2CCCCCC2)cc1	?	0	0	0	-
CC(C)(C)n1nnnc1CN1CCN(C(c2ccccc2)c2ccccc2)CC1	0	0	0	-55	0
COC(=O)[C@@]1(Cc2ccccc2)[C@@H]2C(=CC(=O)[C@H]2CC(=O)C(=O)N(C)C)CN1C(=O)c1ccccc1	20µM	0	0	-105.3	28.2µM
N#C/C(=C\c1ccccc1[N+](=O)[O-])C(=O)NC1CCCCC1	0	0	0	-71.5	0
CCOc1ccc(-c2nc(CN(Cc3ccccc3)C[C@@H]3CCC(=O)N3)c(C)o2)cc1	0	0	0	-81	?
Cc1cc(Nc2nc(N[C@@H](C)c3ccc(F)cc3)c(C#N)cc2F)n[nH]1	-	-	-	-	24µM
Cn1c(SCc2ccccc2)nnc1C1CCCN(Cc2cccc3ncccc23)C1 (centres undefined)	0	-	-	-	-
CC(C)(C)c1ccc(S(=O)(=O)Nc2ccc(C(O)(C(F)(F)F)C(F)(F)F)cc2)cc1	18µM	-	-	0	?
COc1cccc(Nc2nc(N)nc(-c3oc4ccccc4c3C)n2)c1	?	0	0	-71	0
CN(Cc1ccccc1)C(=O)CN1CCN(S(=O)(=O)c2ccc(Cl)c(Cl)c2)CC1	0	0	0	-54	0
CCOC(=O)[C@]12CCCC=C1N(Cc1ccccc1)C(=O)[C@H](CC(=O)N1CCN(C(=O)C3CC3)CC1)C2	-	-	-	0	-
Cc1ccc2nc(CSc3nnc(NC(=O)C(C)C)s3)cc(=O)n2c1	-	0	-	-	-
Cc1cc(N/N=C/c2cccc(F)c2)nc(NCc2ccccc2)n1	?	0	0	-72	0
C/C(=N\N=C(N)N)c1cccc(Cl)c1	0	0	0	-57	0
Cc1cc(C)cc(NC(=O)C2CCN(c3nc4ccccc4nc3C(F)(F)F)CC2)c1	0	0	-	-	0
CCCCc1c(-c2ccc(OC)c(OC)c2)ncn1CCc1ccccc1OC	-	-	-	-51	?
CC(C)C[C@H]1CN([C@@H](CC(C)C)CN2CCC[C@@H]2CN2C(=S)NC[C@@H]2Cc2ccc(O)cc2)C(=S)N1CC1CCCCC1	32µM	-	-	?	0
C[C@]12CCC3c4ccc(O)cc4CCC3C1CCC2=O (some centres undefined)	-	-	-	-	0
Cc1ccc(OC/C(=N\O)C(C)(C)C)c([N+](=O)[O-])c1	0	0	0	-82	0
SMILES	S2 tox	USP1 inh	USP2a inh	IL-1B inflam inh	ATXN2 expr inh
COc1ccc(NC(=O)Nc2ccc(C(=O)N3CCOCC3)cc2)cc1	0	0	0	0	0
C[C@H](CO)N1C[C@H](C)[C@@H](CN(C)S(=O)(=O)c2ccccc2)Oc2c(NC(=O)Nc3ccc4c(c3)OCO4)cccc2C1=O	?	?	0	-61	0
CCOC(=O)c1c(C)oc2c1c(C=NCC1CCCO1)c(O)c1ccccc12 (centres undefined)	0	0	0	0	0
O=C(NC(Nc1nc2ccc([N+](=O)[O-])cc2s1)(C(F)(F)F)C(F)(F)F)c1cccnc1	?	0	0	-69.8	?
Cc1cc(C)n(CCC(=O)N/N=C/c2ccc(Br)c([N+](=O)[O-])c2)n1	0	0	0	-93	0
Cc1cc(C=C2C(=O)c3ccccc3C2=O)c(C)n1-c1ccc(C(=O)O)cc1	?	0	0	-56.0	0

Bioassay records as filed in PubChem BioAssay.
